Data reported in article PMC4336329 (PLoS ONE, 2015).
Among all 310,000 compounds or so, about 2,200 (0.71%) showed an effect of 50% or more. The effect is printed as a negative number. Shown is part of a subset that was picked to be rich in strong results.

Molecular target: human ether-à-go-go-related gene (hERG) potassium channel (human, UniProt Q12809)
Assay: primary screen, population patch clamp on CHO cells stably expressing hERG; higher = less effect of the substance

Sequence of human ether-à-go-go-related gene (hERG) potassium channel (Q12809 whole entry, looked up): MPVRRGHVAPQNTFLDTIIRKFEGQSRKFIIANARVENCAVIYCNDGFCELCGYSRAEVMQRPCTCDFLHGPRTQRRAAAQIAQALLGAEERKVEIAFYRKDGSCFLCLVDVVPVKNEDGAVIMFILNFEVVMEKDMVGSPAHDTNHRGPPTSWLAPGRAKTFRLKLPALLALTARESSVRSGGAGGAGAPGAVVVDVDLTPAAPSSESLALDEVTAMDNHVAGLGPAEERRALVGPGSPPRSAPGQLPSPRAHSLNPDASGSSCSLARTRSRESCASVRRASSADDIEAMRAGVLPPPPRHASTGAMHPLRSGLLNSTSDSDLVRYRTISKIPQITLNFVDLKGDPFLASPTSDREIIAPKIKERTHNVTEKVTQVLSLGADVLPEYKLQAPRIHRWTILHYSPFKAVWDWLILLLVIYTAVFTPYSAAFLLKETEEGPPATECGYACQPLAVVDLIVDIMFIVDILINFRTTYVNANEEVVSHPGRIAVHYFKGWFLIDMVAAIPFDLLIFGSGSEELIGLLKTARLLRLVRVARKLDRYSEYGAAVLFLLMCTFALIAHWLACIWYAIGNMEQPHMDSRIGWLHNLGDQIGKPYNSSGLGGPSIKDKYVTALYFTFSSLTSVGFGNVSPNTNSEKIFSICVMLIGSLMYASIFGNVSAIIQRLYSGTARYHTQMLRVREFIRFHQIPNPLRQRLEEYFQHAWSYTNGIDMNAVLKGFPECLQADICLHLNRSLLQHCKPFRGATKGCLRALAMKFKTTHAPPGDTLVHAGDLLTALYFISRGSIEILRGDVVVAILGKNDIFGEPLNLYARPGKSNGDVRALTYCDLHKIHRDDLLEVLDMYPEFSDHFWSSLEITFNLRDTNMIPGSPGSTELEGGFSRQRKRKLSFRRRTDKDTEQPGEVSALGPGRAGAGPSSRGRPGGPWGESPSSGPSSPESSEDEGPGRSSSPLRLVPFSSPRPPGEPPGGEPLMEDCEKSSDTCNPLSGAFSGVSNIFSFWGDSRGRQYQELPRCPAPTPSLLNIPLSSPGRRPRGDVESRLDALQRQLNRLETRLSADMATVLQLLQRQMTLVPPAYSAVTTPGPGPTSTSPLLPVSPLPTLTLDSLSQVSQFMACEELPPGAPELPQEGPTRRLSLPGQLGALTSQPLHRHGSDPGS

| SMILES | hERG current change (%, negative = inhibition) at 1uM [%] |
| --- | --- |
| Cl.c1ccc(N2CCN(c3nc(NCc4ccco4)c4ccccc4n3)CC2)cc1 | -9.89 |
| CC1CCN(C(=O)c2cccc(S(=O)(=O)N3CCCCC3)c2)CC1 | 2.17 |
| CC(C(=O)N1CCc2ccccc21)N1CCN(Cc2ccc(Cl)cc2)CC1 (stereo not shown) | -30.9 |
| O=Cc1ccc(-c2ccc(C(=O)O)cc2)o1 | -2.38 |
| COCCn1c(C)cc(C(=O)CSc2nc(C)c(C)c(C)n2)c1C | 9.29 |
| CC1CCCN(CC(=O)Nc2ccc(S(=O)(=O)N3CCCCCC3)cc2)C1 (stereo not shown) | -1.45 |
| Cc1ccc(CN2C3=NCCN3c3ccccc32)cc1.Cl | -23.5 |
| O=C1CC2(CCN(C(=O)c3ccccc3[N+](=O)[O-])CC2)Oc2ccccc21 | -19 |
| Cc1[nH]nc2ncc(C(=O)c3cc(Cl)cc(Cl)c3O)cc12 | 10.1 |
| CCc1noc(C)c1C(=O)NNC(=O)c1cc(OC)cc(OC)c1 | 9.15 |
| CC(=O)Oc1cc2c(cc1Cl)C1(CC(c3ccccc3Cl)O2)CC(C)(C)NC(=S)N1 (stereo not shown) | 4.5 |
| O=C(CCC(F)(F)F)N1CCCC(CO)(CCc2ccccc2)C1 (stereo not shown) | -3.42 |
| N#Cc1ccc(-c2ccc(OCC(O)CN3CCCCC3)cc2)cc1 (stereo not shown) | -52.1 |
| C=CCc1ccc(OCC(O)CN2CCN(Cc3ccccc3)CC2)c(OC)c1.Cl (stereo not shown) | -10.6 |
| O=C(NCc1ccccc1Cl)C1CCN(S(=O)(=O)c2ccc(-n3cnnn3)cc2)CC1 | -3.01 |
| COc1ccc(N2CCN(c3cc(C)nc4ccc(OC)cc34)CC2)cc1 | -31 |
| CCCOc1ccc(/C=c2\sc3nc(-c4ccco4)nn3c2=O)cc1OCC | 5.32 |
| COc1ccc(NC(=O)CN2CCN(CC#N)CC2)cc1 | -44.9 |
| Cc1ccc(NC(=S)N(CCC(C)C)C(C)c2ccncc2)c(Cl)c1 (stereo not shown) | 10.9 |
| O=C(CSc1nc2c(sc3ccccc32)c(=O)n1CCCN1CCOCC1)NCC1CCCO1 (stereo not shown) | 2.38 |
| COc1ccc(CN2C3CCCC2CC(NC(=O)/C=C/c2ccccc2)C3)cc1 (stereo not shown) | -84.2 |
| CCOc1cccc(-c2nn3c(-c4cc(C)[nH]n4)nnc3s2)c1 | -8.21 |
| N=c1c(C(=O)NCc2ccco2)cc2c(=O)n3ccccc3nc2n1CC1CCCO1 (stereo not shown) | -84.3 |
| Cc1ccc(NC(=O)/C(=C/c2cccs2)NC(=O)c2ccco2)cc1 | 17 |
| O=C(O)C(=O)O.O=[N+]([O-])c1ccc(OCCN2CCCCCC2)cc1 | -74.5 |
| CN(CC(=O)Nc1cccc(F)c1)C(=O)c1cc(S(=O)(=O)N2CCCCC2)ccc1N1CCOCC1 | 3.68 |
| CS(=O)(=O)Nc1ccc(C(=O)Nc2ccccc2C(=O)NCc2ccco2)cc1 | -58 |
| O=c1cccccc1NN=C1CCCCCC1 | 14.1 |

| SMILES | hERG current change (%, negative = inhibition) at 1uM [%] |
| --- | --- |
| O=C(Nc1ccc(-c2csc(-c3ccccc3)n2)cc1)c1ccccc1Cl | 16.9 |
| Oc1ccc(-[n+]2c(-c3ccccc3)cc(-c3ccccc3)cc2-c2ccccc2)cc1.[O-][Cl+3]([O-])([O-])[O-] | 5.58 |
| COc1cc(C(=O)NC2CCN(Cc3nnnn3Cc3ccc(F)cc3)CC2)cc(OC)c1OC | 3.89 |
| O=C(O)C(=O)O.O=[N+]([O-])c1cccc(OCCN2CCC(Cc3ccccc3)CC2)c1 | -23.6 |
| O=C(OCc1cnc(Cl)s1)c1cccc(Cl)c1 | -5.8 |
| COc1ccc(Cn2nnnc2C(c2ccc(C)cc2)N2CCN(C3CCCC3)CC2)cc1.Cl (stereo not shown) | -32.4 |
| COc1ccccc1-n1c(-c2ccccc2)c[n+]2c1CCc1ccccc1-2.[Br-] | -34.7 |
| COc1cccc(N2CCN(S(=O)(=O)c3c(C)[nH]c(C)c3C(=O)N3CCCCC3)CC2)c1 | 15.2 |
| Cc1ccc(C(=O)N/C(=C\c2cccs2)C(=O)NCCCn2ccnc2)cc1 | -66 |
| O=C(Cc1ccc([N+](=O)[O-])cc1)Nc1ccc2c(c1)CCC2 | 10.4 |
| CCCCN1C2=NC(c3ccccc3)CN2c2ccccc21.Cl (stereo not shown) | -50.5 |
| Cc1ccccc1CNC1CCCCC1.Cl | 2.15 |
| Cc1c(CN(C)C(=O)/C=C/c2ccc([N+](=O)[O-])cc2)cnn1C | -65.5 |
| O=C(c1sc2ccccc2c1Cl)N1CCN(c2ncccn2)CC1 | 6.43 |
| O=C(Nc1cccc2ccccc12)/C(=C\c1cccc([N+](=O)[O-])c1)NC(=O)c1cccs1 | -67.7 |
| CCOc1ccccc1CN1CCN(Cc2cccc3c2OCO3)CC1CCO (stereo not shown) | -2.66 |
| COCCN1CCN(C(=O)C2CCC(=O)N(Cc3ccccc3F)C2)CC1 (stereo not shown) | 9.05 |
| CC1(C(=O)NCCc2c[nH]c3ccccc23)C=CC2(CCCCC2)N1C(=O)c1ccccc1 (stereo not shown) | 2.59 |
| COc1cc(OC)c(NC(=S)NCc2ccc(F)cc2)cc1Cl | 8.5 |
| Cn1c(=O)c(Nc2ccc(Cl)cc2)c2c3c(cccc31)C(=O)c1ccccc1-2 | 14.9 |
| COc1ccc(CNCc2c(F)cccc2F)cc1OC.O=C(O)C(=O)O | 14.6 |
| CS(=O)(=O)N(CC(=O)N1CCCCCC1)c1cccc([N+](=O)[O-])c1 | 2.29 |
| O=C(Nc1ccnn1C1CCN(Cc2cccc(F)c2F)CC1)C1CCCC1 | 8 |
| N#Cc1ccc(OCC(O)CN2CCN(C(c3ccccc3)c3ccccc3)CC2)cc1 (stereo not shown) | -69.5 |
| Cc1ccc(CN2CCN(Cc3cc4ccccc4o3)CC2CCO)cc1 (stereo not shown) | -12.5 |
| CC(C)N(C(=O)/C=C/c1cccc([N+](=O)[O-])c1)C(C)C | 7.97 |
| COCCCn1c(=O)/c(=C\c2ccccc2OC(F)F)s/c1=C(/C#N)C(=O)N1CCOCC1 | 9.19 |
